These molecules were tested against Solute carrier family 2, facilitated glucose transporter member 1 (Homo sapiens) (UniProt P11166) (assay: ST_JUDE_LEISH: Cytotoxicity at 2uM final concentration against transgenic Leishmania Mexicana promastigotes LmGLUT1 that are glucose transport deficient and complemented with the human glucose transporter GLUT1. Activity is measured by DNA content using SYBR green in vitro).
Assay type: functional

Chain of Solute carrier family 2, facilitated glucose transporter member 1 (Homo sapiens) (P11166 whole entry): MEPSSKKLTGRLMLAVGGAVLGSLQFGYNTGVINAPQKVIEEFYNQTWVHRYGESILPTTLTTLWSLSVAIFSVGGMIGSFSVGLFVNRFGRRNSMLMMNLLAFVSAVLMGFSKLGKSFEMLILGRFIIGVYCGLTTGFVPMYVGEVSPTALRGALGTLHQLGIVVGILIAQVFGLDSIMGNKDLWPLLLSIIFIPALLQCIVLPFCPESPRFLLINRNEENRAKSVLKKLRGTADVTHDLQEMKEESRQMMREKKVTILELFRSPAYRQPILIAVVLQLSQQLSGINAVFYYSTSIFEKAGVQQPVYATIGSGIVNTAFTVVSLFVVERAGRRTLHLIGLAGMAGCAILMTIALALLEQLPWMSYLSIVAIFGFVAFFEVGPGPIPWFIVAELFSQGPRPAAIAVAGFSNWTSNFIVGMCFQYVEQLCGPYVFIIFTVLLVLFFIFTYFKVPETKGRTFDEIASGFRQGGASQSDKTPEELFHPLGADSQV

**Q.** With `Nc1ncc(OC2CCCCC2)c(N)n1` as the molecule, how does the inhibition read?
**A.** -1.08%

**Q.** Which inhibition does the source give for `OC(c1cc(C(F)(F)F)nc2c(F)cccc12)C1CCCCN1` (centres undefined) here?
**A.** 0.27%

**Q.** How did the inhibition turn out when `COc1ccc2nccc(N3CCN(CCNCc4ccc5c(n4)NC(=O)CS5)CC3)c2n1` was run?
**A.** 0.43%

**Q.** How did the inhibition turn out when `Cc1nc(-c2cccc(C(=O)NC3CCC(CCN4CCc5ccc(-c6cccnc6)cc5CC4)CC3)c2)no1` (centres undefined) was run?
**A.** 11.5%

**Q.** With `CN(C(=O)Cc1ccc(Cl)c(Cl)c1)C1CCN(CCCCCNC(=O)/C=C/c2ccc(Cl)c(Cl)c2)CC1` as the molecule, how does the inhibition read?
**A.** 4.46%

**Q.** How did the inhibition turn out when `CCCCCC(=O)NCC(NCCCNc1cc(=O)c2ccccc2[nH]1)c1cc(Br)cc(Br)c1` (centres undefined) was run?
**A.** 5.16%

**Q.** `COc1ccc(-c2ccc(Nc3cccc(S(=O)(=O)CCN4CCC(CCN(C)C)CC4)c3)nc2)cn1` was tested. Which inhibition did it give?
**A.** -2.17%

**Q.** How did the inhibition turn out when `CCCCCCCN1CC[C@@H](CCCc2ccnc3ccc(OCCN4CCNCC4)cc23)[C@@H](CC)C1` was run?
**A.** 5.11%

**Q.** Which inhibition does the source give for `O=C(Nc1ccc(C(F)(F)F)cc1)c1ccc(NCCCN2CCCCCC2)c([N+](=O)[O-])c1` here?
**A.** 5.54%

**Q.** With `CCn1c(CN2CCC(C)CC2)nc2cc(NC(=O)c3cccs3)ccc21` as the molecule, how does the inhibition read?
**A.** 9.93%

**Q.** How did the inhibition turn out when `COCCNCc1ccc(-c2ccc3c(Nc4ccc(Cl)cc4F)ccnc3c2)o1` was run?
**A.** 2.75%

**Q.** With `Nc1c2c(nc3ccc(NC(=O)c4ccc([N+](=O)[O-])cc4)cc13)CCCC2` as the molecule, how does the inhibition read?
**A.** -1.93%

**Q.** How did the inhibition turn out when `CN1CCN(c2ccnc3ccc(NC(=O)Nc4cccc5ccccc45)cc23)CC1` was run?
**A.** 1.43%

**Q.** Which inhibition does the source give for `Cc1ccc(S(=O)(=O)Nc2ccc(Nc3nccc(Nc4cccc5[nH]ncc45)n3)cc2)cc1` here?
**A.** 1.77%

**Q.** For `Cc1cc(N2CCN(CC3CCCCC3)CC2)nc(Nc2ccc(Br)cc2)n1`, which inhibition is on record?
**A.** 1.47%

**Q.** With `CCCNC(=O)c1cncc(-c2cccc(CNC3Cc4ccccc4C3)c2)c1` as the molecule, how does the inhibition read?
**A.** -1.27%

**Q.** `COc1cc2nc(NCCc3ccccc3)nc(NCCCc3ccccc3)c2cc1OC` was tested. Which inhibition did it give?
**A.** 6.89%

**Q.** How did the inhibition turn out when `CCN(CC)S(=O)(=O)c1ccc(C=CC(=O)Nc2cc(Cl)ccc2N2CCOCC2)cc1` was run?
**A.** 6.36%

**Q.** Which inhibition does the source give for `CCCCOc1c(CNCCCCCCNCc2ccc3ccccc3c2OCCCC)ccc2ccccc12` here?
**A.** 99.5%

**Q.** How did the inhibition turn out when `CS(=O)(=O)Nc1ccc2c(C3CCN(CCC4CCN(C(=O)/C=C/c5ccc(Cl)c(Cl)c5)CC4)CC3)c[nH]c2c1` was run?
**A.** 4.12%

**Q.** With `CCN(CC)CCN(Cc1ccc(-c2ccc(C(F)(F)F)cc2)cc1)C(=O)Cn1c(SCc2ccc(F)cc2)nc(=O)c2ccccc21` as the molecule, how does the inhibition read?
**A.** 4.02%

**Q.** How did the inhibition turn out when `COc1ccc2[nH]c(C)cc(=NN=Cc3ccc(F)cc3)c2c1` was run?
**A.** 4.47%

**Q.** `Cc1cnc(NCCc2ccc(F)cc2)nc1N[C@@H](CC(C)C)C(=O)Nc1ccccc1` was tested. Which inhibition did it give?
**A.** 5.17%

**Q.** How did the inhibition turn out when `O=C(N[C@H]1CCN(CCc2ccc(O[C@H]3CCNC3)c(Br)c2)C1)c1ccc(Cl)c(Cl)c1` was run?
**A.** 0.91%

These molecules were tested against Hexose transporter 1 (Plasmodium falciparum) (UniProt O97467) (assay: ST_JUDE_LEISH: Cytotoxicity at 2uM final concentration against transgenic Leishmania Mexicana promastigotes LmPfHT that are glucose transport deficient and complemented with the Plasmodium falciparum hexose transporter. Activity is measured by DNA content using SYBR green in vitro).
Assay type: functional

**Q.** For `OC(c1ccccc1)C1CN(Cc2ccccc2)CCC1(O)c1ccccc1` (centres undefined), which inhibition is on record?
**A.** 7.93%

**Q.** How did the inhibition turn out when `CC(Cc1ccc(Cl)cc1)Nc1nc(NC2CCCC2)nc(N2CCC(C#N)(c3ccccc3)CC2)n1` (centres undefined) was run?
**A.** 5.49%

**Q.** For `O=C(C=Cc1cccs1)N(CCCn1ccnc1)c1nc2ccc(F)cc2s1`, which inhibition is on record?
**A.** 4.09%

**Q.** For `CCCNCc1ccc(-c2ccc(CN(CCOC)C(=O)CCC(=O)c3ccc(OC)c(F)c3)cc2)nc1`, which inhibition is on record?
**A.** 3.36%

**Q.** How did the inhibition turn out when `CCc1cc2c(N)nc(N)nc2nc1-c1ccccc1` was run?
**A.** 3.93%

**Q.** Which inhibition does the source give for `CN(c1ccc2c(c1)nc(NCc1ccc(F)cc1)n2C)c1ccnc(Nc2ccc(CS(C)(=O)=O)cc2)n1` here?
**A.** -0.52%

**Q.** `CCn1c(-c2nonc2N)nc2c(C#CC(C)(C)O)ncc(OCCNCCc3ccc(OC)cc3)c21` was tested. Which inhibition did it give?
**A.** 9.69%

**Q.** Which inhibition does the source give for `CCCc1cc(N2CCC(c3ccccc3)(N3CCCCC3)CC2)nc(Nc2ccc(OC)cc2)n1` here?
**A.** 16.5%

**Q.** How did the inhibition turn out when `O=C(Nc1cccc(-c2ccc(-c3nc4cc(C(F)(F)F)ccc4[nH]3)cc2)c1)Nc1ccc(F)c(F)c1F` was run?
**A.** 0.2%

**Q.** With `CN1CCN(c2ccnc3ccc(NC(=O)Nc4ccc(Br)cc4)cc23)CC1` as the molecule, how does the inhibition read?
**A.** 0.3%

**Q.** How did the inhibition turn out when `COc1cccc(OC2CCN(C(=O)c3cc(C(C)(C)C)nn3Cc3ccccc3)CC2)c1` was run?
**A.** 0.53%

**Q.** With `Brc1ccc(Nc2nc(NCC3CCCO3)c3ccccc3n2)cc1` (centres undefined) as the molecule, how does the inhibition read?
**A.** 22.3%

**Q.** `COc1cccc2c(NN=Cc3ccc(Cl)cc3)ccnc12` was tested. Which inhibition did it give?
**A.** 2.54%

**Q.** `O=C(Nc1cccc(C(F)(F)F)c1)c1cc([N+](=O)[O-])cc2cn[nH]c12` was tested. Which inhibition did it give?
**A.** 5.74%

**Q.** With `O=C(c1ccc(Cl)c(Cl)c1)N1CCc2c([nH]c3ccccc23)C1CN1CCCC1` (centres undefined) as the molecule, how does the inhibition read?
**A.** 5.06%

**Q.** How did the inhibition turn out when `Cc1cc(-c2nc3cncc(-c4cccc(CN5CCCC5Cc5cccnc5)c4)c3n2C)nn1C` (centres undefined) was run?
**A.** -2.01%

**Q.** `Nc1ncc(OC2CCCCC2)c(N)n1` was tested. Which inhibition did it give?
**A.** 0.87%

**Q.** `OC(c1cc(C(F)(F)F)nc2c(F)cccc12)C1CCCCN1` (centres undefined) was tested. Which inhibition did it give?
**A.** 1.52%

**Q.** Which inhibition does the source give for `COc1ccc2nccc(N3CCN(CCNCc4ccc5c(n4)NC(=O)CS5)CC3)c2n1` here?
**A.** 1.14%

**Q.** Which inhibition does the source give for `Cc1nc(-c2cccc(C(=O)NC3CCC(CCN4CCc5ccc(-c6cccnc6)cc5CC4)CC3)c2)no1` (centres undefined) here?
**A.** 2.55%

**Q.** With `CN(C(=O)Cc1ccc(Cl)c(Cl)c1)C1CCN(CCCCCNC(=O)/C=C/c2ccc(Cl)c(Cl)c2)CC1` as the molecule, how does the inhibition read?
**A.** 3.72%

**Q.** Which inhibition does the source give for `CCCCCC(=O)NCC(NCCCNc1cc(=O)c2ccccc2[nH]1)c1cc(Br)cc(Br)c1` (centres undefined) here?
**A.** 2.44%

**Q.** With `COc1ccc(-c2ccc(Nc3cccc(S(=O)(=O)CCN4CCC(CCN(C)C)CC4)c3)nc2)cn1` as the molecule, how does the inhibition read?
**A.** -1.68%

**Q.** Which inhibition does the source give for `CCCCCCCN1CC[C@@H](CCCc2ccnc3ccc(OCCN4CCNCC4)cc23)[C@@H](CC)C1` here?
**A.** 4.74%

**Q.** `O=C(Nc1ccc(C(F)(F)F)cc1)c1ccc(NCCCN2CCCCCC2)c([N+](=O)[O-])c1` was tested. Which inhibition did it give?
**A.** 6.55%

**Q.** With `CCn1c(CN2CCC(C)CC2)nc2cc(NC(=O)c3cccs3)ccc21` as the molecule, how does the inhibition read?
**A.** 9.8%

**Q.** Which inhibition does the source give for `COCCNCc1ccc(-c2ccc3c(Nc4ccc(Cl)cc4F)ccnc3c2)o1` here?
**A.** 2.3%

**Q.** `Nc1c2c(nc3ccc(NC(=O)c4ccc([N+](=O)[O-])cc4)cc13)CCCC2` was tested. Which inhibition did it give?
**A.** -0.82%

**Q.** For `CN1CCN(c2ccnc3ccc(NC(=O)Nc4cccc5ccccc45)cc23)CC1`, which inhibition is on record?
**A.** -0.09%

**Q.** With `Cc1ccc(S(=O)(=O)Nc2ccc(Nc3nccc(Nc4cccc5[nH]ncc45)n3)cc2)cc1` as the molecule, how does the inhibition read?
**A.** 2.62%

**Q.** How did the inhibition turn out when `Cc1cc(N2CCN(CC3CCCCC3)CC2)nc(Nc2ccc(Br)cc2)n1` was run?
**A.** 3.17%

**Q.** With `CCCNC(=O)c1cncc(-c2cccc(CNC3Cc4ccccc4C3)c2)c1` as the molecule, how does the inhibition read?
**A.** -1.42%

**Q.** How did the inhibition turn out when `COc1cc2nc(NCCc3ccccc3)nc(NCCCc3ccccc3)c2cc1OC` was run?
**A.** 10.1%

**Q.** `CCN(CC)S(=O)(=O)c1ccc(C=CC(=O)Nc2cc(Cl)ccc2N2CCOCC2)cc1` was tested. Which inhibition did it give?
**A.** 4.63%

**Q.** With `CCCCOc1c(CNCCCCCCNCc2ccc3ccccc3c2OCCCC)ccc2ccccc12` as the molecule, how does the inhibition read?
**A.** 49.1%

**Q.** For `CS(=O)(=O)Nc1ccc2c(C3CCN(CCC4CCN(C(=O)/C=C/c5ccc(Cl)c(Cl)c5)CC4)CC3)c[nH]c2c1`, which inhibition is on record?
**A.** 3.65%

**Q.** For `CCN(CC)CCN(Cc1ccc(-c2ccc(C(F)(F)F)cc2)cc1)C(=O)Cn1c(SCc2ccc(F)cc2)nc(=O)c2ccccc21`, which inhibition is on record?
**A.** 1.11%

**Q.** For `COc1ccc2[nH]c(C)cc(=NN=Cc3ccc(F)cc3)c2c1`, which inhibition is on record?
**A.** 5.21%

**Q.** Which inhibition does the source give for `Cc1cnc(NCCc2ccc(F)cc2)nc1N[C@@H](CC(C)C)C(=O)Nc1ccccc1` here?
**A.** 4.05%

**Q.** How did the inhibition turn out when `O=C(N[C@H]1CCN(CCc2ccc(O[C@H]3CCNC3)c(Br)c2)C1)c1ccc(Cl)c(Cl)c1` was run?
**A.** 3%

From ChEMBL document CHEMBL3433997, “St. Jude Leishmania screening dataset” (2016)
